Measured values from PubChem BioAssay (NCATS).
Results filed as inconclusive are left out. Active and inactive are the calls of the source. Calls follow the shape of the dose curve; as a rule, active = well fitted cell-killing curve with a large enough effect; inconclusive = small, poorly fitted or top-dose-only effect; inactive = flat fitted curve, though single readings scatter.

assay: Cell Viability - LYMP1-002 - Assay at 40 hr (AID 994); conditions: LYMP1-002 lymphoblastoid cell viability; series mostly up to 92.2 µM; viability change, negative = cytotoxic: at the top concentration;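 also: 0% = DMSO only and full inhibition = 92 µM tetraoctylammonium bromide; nearly all actives have a fitted effect of over 60% in size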
Outline: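 qHTS cytotoxicity; 2500 cells/well, 5 hr 37 C settle, compound 40 hr 37 C. CellTiter-Glo, 30 min RT, luminescence (ATP). Concentration-response, Hill fit → AC50. Pos. ctrl tetraoctylammonium bromide.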

Row | SMILES | viability change, negative = cytotoxic
1 | CC=O | -3.5% (inactive)
2 | Cc1ccc(CO)cc1 | 4.73% (inactive)
3 | Cc1cc([N+](=O)[O-])ccc1N | -3.2% (inactive)
4 | Clc1cc(Cl)cc(Cl)c1 | -3.09% (inactive)
5 | Nc1nc2ccccc2[nH]1 | -11.7% (inactive)
6 | NC(=O)c1ccccc1[N+](=O)[O-] | 4.05% (inactive)
7 | Oc1cccc(Nc2ccccc2)c1 | -12.8% (inactive)
8 | O=C(O)c1cccc(Cl)c1Cl | 3.98% (inactive)
9 | CCOc1cccc(N)c1 | -9.14% (inactive)
10 | CCC(C)(C)C(=O)O | -2.39% (inactive)
11 | ICCc1ccccc1 | -15% (inactive)
12 | COc1ccc(OC)cc1 | 5.4% (inactive)
13 | FC(F)(F)c1cccc(Cl)c1 | -5.76% (inactive)
14 | CCOc1ccccc1N | -0.627% (inactive)
15 | C=CC(=O)NC(C)C | -4.54% (inactive)
16 | Cc1ccc2cccnc2c1 | 5.15% (inactive)
17 | CCCCCCO | -2.62% (inactive)

Row | SMILES | viability change, negative = cytotoxic
18 | CC(=O)Nc1ccccc1C | -2.23% (inactive)
19 | CC(C)(c1cc(Br)c(OCC(Br)CBr)c(Br)c1)c1cc(Br)c(OCC(Br)CBr)c(Br)c1 (stereo not drawn) | -2.4% (inactive)
20 | COc1ccc(N=[N+]([O-])c2ccc(OC)cc2)cc1 | -11.3% (inactive)
21 | CNc1ccccc1 | 2.46% (inactive)
22 | Oc1c(Cl)ccc(Cl)c1Cl | -11.1% (inactive)
23 | CN(C)CCCNCCCN | -19.4% (inactive)
24 | O=C(Cl)c1cccc([N+](=O)[O-])c1 | -3.75% (inactive)
25 | CC(=C/C=C/C(C)=C/C=C/C=C(C)/C=C/C=C(C)/C=C/C(=O)O)/C=C/C(=O)O | -6.38% (inactive)
26 | Cc1cccc(C(=O)O)c1 | 4.1% (inactive)
27 | Cc1ccc2ncccc2c1 | -5.95% (inactive)
28 | O=Cc1ccc(C(=O)O)cc1 | -3.36% (inactive)
29 | NC(=O)/N=N/C(N)=O | -2.37% (inactive)
30 | CC(=O)c1cccc([N+](=O)[O-])c1 | -10% (inactive)
31 | O=[N+]([O-])c1cccc(C(F)(F)F)c1 | 3.54% (inactive)
32 | CCC(C)(C)OC | 3.43% (inactive)
33 | NC(N)=S | -1.72% (inactive)
